Data published in PubChem BioAssay AID1768 (National Center for Advancing Translational Sciences (NCATS), 2009).
In all, about 270,000 compounds went through this assay and about 620 (0.23%) were called active. Another 12% or so got no clear call; they are omitted. Calls come from the whole dose curve; as a rule, active = well fitted inhibition curve with a large enough effect in the polarisation, with a control signal flat (not every such curve was filed as active); inconclusive = small, poorly fitted or top-dose-only effect, or effect the other way, or a change in a side signal; inactive = no such curve, though single readings can be large or run the other way; the % refers to the polarisation. Shown is part of a subset that was picked to be rich in actives. Where a call stands in place of a potency, no number is given.

target: Menin (Homo sapiens) (UniProt O00255); test: qHTS Assay for Inhibitors Targeting the Menin-MLL Interaction in MLL Related Leukemias: Competition With Texas Red Labeled MLL-derived Mutant Peptide; conditions: fluorescence polarization; series mostly up to 61.6 µM
Excerpt: qHTS Assay for Inhibitors Targeting the Menin-MLL Interaction in MLL Related Leukemias NIH Chemical Genomics Center [NCGC] NIH Molecular Libraries Probe Centers Network [MLPCN] MLPCN Grant: MH084875-01A1 Assay Submitter (PI): Jolanta Grembecka, Tomasz Cierpicki, University of Virginia Translocations of the MLL (Mixed Lineage Leukemia) gene are frequently found in human leukemias affecting both children and adults. Fusion of MLL to one of more than 60 genes results in generation of oncogenic proteins upregulating Hox genes, which are vital to blood cell development. Patients harboring fusion of the MLL gene suffer from aggressive leukemias and respond poorly to available therapies. All of the oncogenic fusion proteins have a preserved N-terminal fragment of MLL that has been identified to interact with menin. It has been recently discovered that association with menin is critical to the leukemogenic activity of the MLL fusion oncoproteins. Selective targeting of the menin-MLL interaction could provide an attractive therapeutic approach to develop novel drugs for MLL-related leukemias. Small molecules blocking the menin-MLL interaction should reverse the oncogenic potential of MLL fusion proteins. We have developed and optimized a fluorescence polarization-based assay for the identification of Menin-MLL inhibitors. The assay was run employing two different MLL-derived peptides. The present assay uses a 12 amino acid peptide labeled with fluorescein at its N-terminus. This peptide consists of the menin high affinity binding motif from MLL and is potently bound by menin. Another peptide with a mutated sequence, labeled with Texas Red, was used in parallel as a less stringent screen for inhibitors.
The Menin protein, the MLL-wild type (w.t.) derived peptide (N-terminal 12 amino acids), the MLL-derived peptide labeled with Texas Red and the MLL-w.t. peptide labeled with Fluorescein were kindly supplied by laboratory of Dr. Jolanta Grembecka, University of Virginia. All protein and peptide solutions were stored in single use aliquots at -80C. The Eu3+ Cyrptate-conjugated mouse monoclonal antibody anti-6 Histidine (Eu3+-AB) and the Streptavidin-XL665 conjugate (XL665) were purchased from Cisbio International (Bedford, MA). All antibody and XL665 conjugate solution stocks were stored in single use aliquots at -20C. The Buffer components for all assays were purchased from Sigma-Aldrich (St. Louis, MO) and Invitrogen (Carlsbad, CA). FP Assay Reagents: 1. FP reaction buffer: 50 mM Tris-HCl pH 7.5, 50 mM NaCl, 1mM DTT. Before use, 0.05% BSA is added. 2. Menin protein, MLL-w.t. labeled with fluorescein, MLL-mutant peptide labeled with texas red. Stored in singe use aliquots at -80C. 3. MLL-w.t. unlabeled peptide as positive control: 10 uM final in FP buffer. FP Assay Procedure: 1. Prepare Menin at 200 nM, MLL-w.t.-fluorescein at 25 nM, and MLL-mutant-texas red at 50 nM mixture in FP buffer. 2. Prepare Menin at 200 nM, MLL-w.t.-fluorescein at 25 nM, MLL-mutant-texas red at 50 nM, and 10 uM MLL-w.t. unlabeled mixture in FP buffer. 3. Prepare MLL-w.t.-fluorescein at 25 nM and MLL-mutant-texas red at 50 nM mixture in FP buffer. 3. Dispense 4 ul per well of reagent in step 1 in columns 2, 4 - 48 in a black 1536 well plate, dispense 4 ul per well of reagents from steps 2 and 3 in columns 1 and 3 respectively. Incubate plate at ambient for 15 minutes. 4. Transfer 23 nl per well of compound to plate and incubate at ambient for 1 hr. 5. Read fluorescence polarization for each label using the PerkinElmer Envision. Envision protocol for fluorescein: FITC FP Dual Enh Mirror, Excitation filter 480, Emission filter (1) P-pol 535, Emission filter (2) S-pol 535 Envision protocol for texas red: FP Dual Enh Mirror, Excitation filter 555, Emission filter (1) P-pol 632, Emission filter (2) S-pol 632
Potency is the fitted concentration of half-maximal effect.

Menin (Homo sapiens), sequence (O00255 whole entry, looked up, the tested form may be a part): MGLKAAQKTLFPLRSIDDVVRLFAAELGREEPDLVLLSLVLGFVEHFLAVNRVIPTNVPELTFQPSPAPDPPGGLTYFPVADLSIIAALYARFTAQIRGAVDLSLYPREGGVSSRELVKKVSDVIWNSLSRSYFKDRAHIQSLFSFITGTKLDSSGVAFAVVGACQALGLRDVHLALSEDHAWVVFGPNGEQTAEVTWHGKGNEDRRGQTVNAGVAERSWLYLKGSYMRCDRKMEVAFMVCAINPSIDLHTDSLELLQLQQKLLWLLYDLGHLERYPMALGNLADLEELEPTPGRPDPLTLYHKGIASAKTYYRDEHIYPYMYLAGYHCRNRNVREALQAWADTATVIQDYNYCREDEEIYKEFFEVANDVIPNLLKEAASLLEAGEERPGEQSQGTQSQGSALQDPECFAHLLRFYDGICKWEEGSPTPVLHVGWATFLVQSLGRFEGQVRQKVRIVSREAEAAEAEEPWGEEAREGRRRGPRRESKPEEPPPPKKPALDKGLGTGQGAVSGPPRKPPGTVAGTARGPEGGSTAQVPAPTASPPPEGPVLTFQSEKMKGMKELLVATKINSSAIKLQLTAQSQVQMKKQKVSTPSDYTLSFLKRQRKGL

**Q.** `CC[C@H]1CN2CCc3cc(OC)c(OC)cc3[C@@H]2C[C@@H]1C[C@H]1NCCc2cc(OC)c(OC)cc21` was tested. Which Potency did it give?
**A.** The Potency was 22.4 µM (active).

**Q.** Which Potency does the source give for `CO[C@H]1[C@@H](O)[C@@H](C)O[C@H](O[C@H]2[C@H](Oc3cccc4c(O)c5c(=O)oc6ccc(C)c7c(=O)oc(c34)c5c67)O[C@H](C)[C@H](O)[C@@H]2O)[C@@H]1O` here?
**A.** The Potency was “inactive”.

**Q.** How did the Potency turn out when `CC[N+](C)(CC)CCC[n+]1c(-c2ccccc2)c2cc(N)ccc2c2ccc(N)cc21` was run?
**A.** Its Potency is 12.6 µM (active).

**Q.** Which Potency does the source give for `C[C@]12O[C@H](C[C@@]1(O)C(=O)O)n1c3ccccc3c3c4c(c5c6ccccc6n2c5c31)CNC4=O` here?
**A.** The Potency was “inactive”.

**Q.** `O=C1CCc2cccc3c2N1CC3` was tested. Which Potency did it give?
**A.** The Potency was “inactive”.

**Q.** With `CCN(CC)c1nc(C)cc(OP(=S)(OC)OC)n1` as the compound, how does the Potency read?
**A.** Its Potency is “inactive”.

**Q.** For `C[C@@H]1C[C@H]2CC[C@H](O2)[C@H](C)C(=O)O[C@@H](C)C[C@@H]2CC[C@@H](O2)[C@@H](C)C(=O)O[C@H](C)C[C@H]2CC[C@H](O2)[C@H](C)C(=O)O[C@@H](C)C[C@@H]2CC[C@@H](O2)[C@@H](C)C(=O)O1`, which Potency is on record?
**A.** Its Potency is “inactive”.

**Q.** With `COC([CH2][Hg])CNC(=O)c1ccccc1OCC(=O)O` (stereo not given) as the compound, how does the Potency read?
**A.** The Potency was “inactive”.

**Q.** Which Potency does the source give for `N#Cc1cc(Br)c(O)c(Br)c1` here?
**A.** Its Potency is “inactive”.

**Q.** How did the Potency turn out when `CC(=O)[O][Sn]([c]1ccccc1)([c]1ccccc1)[c]1ccccc1` was run?
**A.** The Potency was “inactive”.
